Structures are written as SMILES. Compounds without any hit were thinned out: in the full panel of roughly 83,000, 20% have a hit.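 How to read the values: 0–100, growth inhibition (40 = 60% inhibited); 0, no net growth; -100 to 0, cell death (-40 = 40% of starting cells died; -100 = all dead).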 A number with no mark means an inactive call. Activity calls are given as the source filed them. The calls were made as follows: active = growth percent below 10; inactive = the rest.

What all share (assay): NCI-60 one-dose screen, 48 h (100 = growth as untreated, 0 = no growth, -100 = all killed)
What all share (settings): 10 µM unless noted

Test [1] has as its system NCI-H23 lung.
The test system of test [2] is NCI-H226 lung.
Test [3] concerns NCI-H322M lung.
The test system of test [4] is HOP-62 NSCLC.
Test [5] concerns NCI-H460 lung.
The test system of test [6] is HOP-92 NSCLC.
The subject of test [7] is NCI-H522 lung.
For test [8], the system named is A549/ATCC NSCLC.
The subject of test [9] is 786-0 renal.
In test [10] the test system is COLO 205 colon.
Test [11] concerns DU-145 prostate.
Test [12] concerns K-562 leukemia.
In test [13] the test system is MALME-3M melanoma.
For test [14], the system named is MDA-MB-231 breast.
In test [15] the test system is RXF 393 renal.
The subject of test [16] is SF-268 CNS.
In test [17] the test system is SF-295 CNS.
Test [18] has as its system SF-539 CNS.
Test [19] concerns UACC-257 melanoma.
For test [20], the system named is M14 melanoma.

`CC(C)(C)c1ccc(S(=O)(=O)Oc2ccc(-c3sc4cc(OS(=O)(=O)c5ccc(C(C)(C)C)cc5)ccc4c3C(=O)c3ccc(OCCN4CCCCC4)cc3)cc2)cc1`: the growth in test [1] was 93.3%; in test [2], 94.7%; in test [3], 96.1%; in test [4] it was 90.8%; in [5], 104%; in test [6], 84.4%. For the same compound, the growth in test [7] is 72%; in test [8] it was 87.4%; in test [9], 89%; in test [10], 101%; in test [11], 114%; in [12], 103%. The growth in test [13] was 107%; in test [14], 103%; in test [15], 103%; in [16], 102%; in test [17], 94.5%; in test [18], 96.8%. The growth was 106% in [19] and 99.2% in [20].

For `COc1cc(C[C@H]2COc3cc(O)cc(O)c3C2=O)ccc1O`, the growth is 49.8% in test [1]; 101% in [2]; 69.7% in test [3]; 35.4% in [4]; 18.6% in [5]; 30.9% in [6]. The growth in [7] is 17.2%; in test [8] it was 46%; in [9], 25.6%; in test [10], 106%; in test [11], 43.1%; in test [12], 9.86% (active). The growth in test [13] was 62%; in test [14], 55.3%; in [15], 34.7%; in [16] it was 47.2%; in [17], 54.5%; in [18], 3.27% (active). Also, the figures for the growth in [19] and in test [20] were 35.8% and 9.16% (active), respectively.

For the compound `COc1ccc(C2CC(n3ccnc3)c3cc(OC)c(OC)c(OC)c32)cc1O` (stereo not given), the growth was 91.5% in [1]; 97.4% in [2]; 102% in test [3]; 80.8% in [4]; 78.7% in test [5]; 59.6% in test [6]. Moreover, the growth was 50.1% in test [7]; 55.8% in [8]; 91.7% in test [9]; 107% in [10]; 102% in test [11]; 44.7% in test [12]. For the same compound, the growth in test [13] is 73.2%; in test [14], 81%; in test [15], 70.8%; in [16], 90%; in test [17], 57.5%; in test [18], 89.8%. Moreover, the growth in test [19] is 58.5%; in test [20] it was 73.1%.

Take `COc1cc(-c2ccc[nH]2)[nH]c1/C=C1\N=C(C)C(CC(=O)OCC(C)(C)C)=C1C`: the growth in [1] is -46.8% (active); in test [2], -55.5% (active); in test [3], -49.7% (active); in test [4] it was -70.9% (active); in test [5], -67.3% (active); in test [6], -51.3% (active). Further, the growth in [7] was -62.8% (active); in [8], -69.1% (active); in test [9], -88.1% (active); in [10], -61.9% (active); in test [11] it was -73.9% (active); in [12] it was -42.9% (active). Besides, the growth was -76.3% (active) in test [13]; -57.2% (active) in [14]; -82.3% (active) in test [15]; -70.8% (active) in test [16]; -81.8% (active) in test [17]; -69.3% (active) in [18]. The growth is -81.4% (active) in [19] and -86.3% (active) in test [20].

Regarding `COc1cc(-c2ccc(-c3ccc(C(=N)N)cc3)s2)cc(OC)c1OC`, the growth was 84.4% in test [1]; 82.5% in test [2]; 73.2% in [3]; 59.1% in [4]; 37.1% in [5]; 43.4% in [6]. Moreover, the growth in [7] was 62.4%; in [8], 75.4%; in test [9], 69.4%; in test [10], -41.8% (active); in [11] it was 63.6%; in test [12], 1.05% (active). In addition, the growth in test [13] is 32.7%; in test [14], 53.2%; in [15], 80.9%; in test [16], 65.1%; in test [17] it was 46.2%; in [18] it was 47.1%. Moreover, the growth in test [19] is 63.5%; in [20], 47.9%.

In the case of `COCCn1cc(-c2nc(-c3cc4cccnc4n3C)cs2)c2ccccc21`, the growth is 39.4% in test [1]; 60.9% in test [2]; 41.6% in [3]; 52.5% in test [4]; 19.9% in test [5]; 44.1% in test [6]. Also, the growth is -6.38% (active) in test [7]; 28.9% in test [8]; 56.7% in test [9]; 11.9% in [10]; 66.8% in test [11]; 20% in test [12]. For the same compound, the growth in test [13] was 70.7%; in test [14] it was 37.1%; in [15], 70.7%; in test [16], 58.9%; in test [17] it was 36.5%; in test [18], 60.6%. Besides, the results for the growth in test [19] and in test [20] were 49% and 24.3%, respectively.

As for `c1cc(OCCCCCOc2cccc(-c3nc4ccccc4[nH]3)c2)cc(-c2nc3ccccc3[nH]2)c1`, the growth is 3% (active) in [1]; 10.2% in test [2]; 23.1% in test [3]; 39.1% in test [4]; 6.73% (active) in [5]; -29.3% (active) in test [6]. The growth in [7] is -14.8% (active); in test [8], 13.9%; in test [9] it was 19.8%; in test [10], -59.1% (active); in test [11], 33.2%; in test [12] it was 9.81% (active). The growth in test [13] was -13.6% (active); in test [14], 19.6%; in test [15], 6.51% (active); in [16], 61.3%; in test [17], 8.95% (active); in test [18], 28.3%. Further, the growth was 22.9% in test [19] and 20.1% in test [20].

The values are drawn from PubChem BioAssay (NCI).
